Experimental data as given in PubChem BioAssay.
Where “and” joins values, the source holds several entries; their conditions need not be identical. Equal entries are not always repeated. Records with an inconclusive call do not appear. Calls of active or inactive are those of the source. Unless noted, no rule for the calls is given here.

Test: kinase inhibitors against Plasmodium liver-stage infection, cell-based, known kinase inhibitor set, luminescence, hepatoma host viability (AID 624392);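 also: infected cells incubated roughly two days before readout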
Conditions: Plasmodium liver stage in hepatoma cells, luciferase luminescence, concentration not given here; liver cell % of control: measured here: host liver cell viability; parasite % of control: stronger effect = lower value
In the case of `CC(C)C(=O)Nc1ncc(-c2cc(C(F)F)nn2-c2c(Cl)cccc2Cl)s1`, the liver cell % of control was 78% and 87.1% and 89.1% and the parasite % of control was 2.64% (inactive) and 20.3% (inactive) and 36.7% (inactive). With `S=C(NCc1ccc2c(c1)OCO2)N1CCN(c2ncnc3c2oc2ccccc23)CC1` the parasite % of control was 3.34% (inactive) and 4.31% (inactive) and 22.8% (inactive) and the liver cell % of control was 79.8% and 74.8% and 83.5%. With `OCCC#Cc1nc(-c2ccc(F)cc2)c(-c2ccncc2)n1CCCc1ccccc1` the parasite % of control was 3.85% (inactive) and 44.3% (inactive) and 36.9% (inactive) and the liver cell % of control was 306% and 93.3% and 95.7%.

Test: viability loss in pontine glioma line – cell-based, SU-DIPG-XXV, MIPE5.0, CellTiter-Glo, qHTS, dose response (AID 1347065; cut-off not given, nearly all actives have AC50 up to about 26 µM;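 also: cells exposed to compound for 48 hours before ATP readout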)
Conditions: CellTiter-Glo ATP luminescence
With `CNCc1ccc(-c2cc(-c3nc(-c4ccc(S(=O)(=O)C(C)C)cc4)cnc3N)on2)cc1` the AC50 was 6.61 µM (active). In the case of `S=C(NCc1ccc2c(c1)OCO2)N1CCN(c2ncnc3c2oc2ccccc23)CC1`, the AC50 was 18.6 µM (active). With `Cc1cccc(CC(=O)N2CCc3c2ccc(-c2cn(C)c4ncnc(N)c24)c3F)n1` the AC50 was 10.5 µM (active). For `CN1CCN(c2ccc(OC(F)(F)F)c(Nc3ncc4c(n3)-c3c(c(C(N)=O)nn3CCO)CC4)c2)CC1`, the AC50 was 0.118 µM (active).
